{"source": "PubChem BioAssay AID624331", "about": "(National Center for Advancing Translational Sciences (NCATS), 2012)", "note": "Inconclusive results are not listed. A call without a number means that no potency is given here. The source made the active and inactive calls. Calls come from the whole dose curve; as a rule, active = well fitted activation curve with a large enough effect; inconclusive = small, poorly fitted or top-dose-only effect; inactive = no such curve, though single readings can be large or run the other way. Potency is the fitted concentration of half-maximal effect."}
{"assay": "qHTS assay for re-activators of p53 using a Luc reporter: Hit Validation with no p53 Expressed", "conditions": "p53-null cells, luciferase reporter counter-screen; series mostly up to 46.1 µM", "method_in_brief": "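Counter-screen of primary hits in a cell line not transfected with p53, in Opti-MEM with 10% FBS; compounds at several concentrations (10 mM stock, 1:5; top 46.1 µM in well), 24 h at 37 deg C, 5% CO2. Luminescence read after 10 min with Amplite reagent.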"}
{"smiles": "COc1ccc(S(=O)(=O)NC2CC(C)(C)NC(C)(C)C2)c2ccccc12", "Potency": "inactive"}
{"smiles": "CCOC(=O)N1CCN(S(=O)(=O)c2ccc(C(=O)NNc3nc4cc(C)cc(C)c4s3)cc2)CC1", "Potency": "inactive"}
{"smiles": "c1ccc(COc2ccc(OCCOCCn3cncn3)cc2)cc1", "Potency": "1.3 µM (active)"}
{"smiles": "C#CCOc1ccc(/C=C2\\SC(=S)N(Cc3cccnc3)C2=O)cc1", "Potency": "inactive"}
{"smiles": "N#C/C(=C\\c1ccccc1[N+](=O)[O-])c1nc(C2CC2)cs1", "Potency": "11.6 µM (active)"}
{"smiles": "Cc1cc(C(=O)CSc2nnc(N)s2)c(C)n1Cc1cccs1", "Potency": "inactive"}
{"smiles": "COc1ccc(-c2cc3ccc(F)cc3cn2)cc1", "Potency": "inactive"}
{"smiles": "CCn1c(=N)n(CCOc2ccc(OC)cc2)c2ccccc21", "Potency": "inactive"}
{"smiles": "COc1ccc(C2SCCN2C(=S)Nc2ccc(Cl)cc2)cc1", "note": "(stereo not given)", "Potency": "inactive"}
{"smiles": "O=C(Nc1nc2ccccc2s1)c1ccc2c(c1)OCO2", "Potency": "inactive"}
{"smiles": "Oc1ccccc1-c1cc(-c2ccccc2)n[nH]1", "Potency": "inactive"}
{"smiles": "CC1C(=O)CCN(C(C)(C)C)C1C", "note": "(stereo not given)", "Potency": "inactive"}
{"smiles": "COc1ccc(CCC(=O)NC(C)C2CCCO2)cc1", "note": "(stereo not given)", "Potency": "inactive"}
{"smiles": "FC(F)(F)c1nnc2c(Sc3ccccn3)nc3ccccc3n12", "Potency": "inactive"}
{"smiles": "O=C(CN1C(=O)NC2(CCCc3ccccc32)C1=O)c1ccc(F)cc1", "note": "(stereo not given)", "Potency": "inactive"}
{"smiles": "O=C(NC(=S)Nc1ccccc1Br)C1CCCCC1", "Potency": "inactive"}
{"smiles": "Cc1cc(NC(=O)c2ccco2)sc1C", "Potency": "inactive"}
{"smiles": "c1ccc2cc3c(NCCN4CCOCC4)ccnc3cc2c1", "Potency": "inactive"}
{"smiles": "Cc1ccc(-n2c(C)cc(C(=O)CSc3nnc4ccccn34)c2C)cc1", "Potency": "0.731 µM (active)"}
{"smiles": "Cc1cccc2nc(CNc3ccc(F)cc3)cn12", "Potency": "inactive"}
